Laboratory results as given in PubChem BioAssay AID1159580 (chemical genetic matrix, 2015).
Several values for one entry are separate records, joined by “and”; a condition that tells them apart may be missing. Equal values may be shown once. About 2,000 (36%) of roughly 5,500 compounds were called active. Not shown: some 18% with an inconclusive outcome. No stated cut-off is given here; in the data, active means normalized growth mostly below about 0.91 (no sharp cut-off); inconclusive means no clear call, values can overlap the other calls; inactive means mostly above about 0.92. The list shows a part of the results.

Experiment: chemical genetic growth profiling, strain panel (AID 1159580);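 further: tested at 20 µM; growth read once vehicle control cultures reached saturation at 30 °C; 1 = growth at the plate median or of vehicle wells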
Conditions: S. cerevisiae deletion strains, growth OD

Measured: normalized growth

CCC(C)C(=O)O[C@@H]1C[C@@]2(C)[C@H](c3ccoc3)OC(=O)CC23OC2(C)O[C@]14[C@]1(C)[C@@H](CC(=O)OC)C5(C)CC1(O)[C@](O)(C5OC(=O)C1(C)OC1C)[C@@H](OC(C)=O)[C@]34O2 (some centres undefined)
inactive: locus YAL013W, strain DEP1, stronger effect = lower value 1.02 | locus YAL021C, strain ccr4, stronger effect = lower value 0.996 | locus YAL026C, strain drs2, stronger effect = lower value 0.988 | locus YAL030W, strain snc1, stronger effect = lower value 0.991 | locus YBL061C, strain skt5, stronger effect = lower value 1 | locus YBR009C, strain hhf1, stronger effect = lower value 1.01 | locus YBR021W, strain FUR4, stronger effect = lower value 1.03 | locus YBR023C, strain chs3, stronger effect = lower value 1.01 | locus YBR171W, strain sec66, stronger effect = lower value 0.978 | locus YBR229C, strain ROT2, stronger effect = lower value 1.01 | locus YBR231C, strain swc5, stronger effect = lower value 0.995 | locus YBR279W, strain paf1, stronger effect = lower value 1 | locus YCL011C, strain gbp2, stronger effect = lower value 0.983 | locus YCL016C, strain dcc1, stronger effect = lower value 1.01 | locus YCL029C, strain bik1, stronger effect = lower value 1.02 | locus YCL061C, strain MRC1, stronger effect = lower value 1.01 | locus YCL069W, strain vba3, stronger effect = lower value 0.98 | locus YCR088W, strain abp1, stronger effect = lower value 0.995 | locus YDL005C, strain med2, stronger effect = lower value 0.978 | locus YDL035C, strain GPR1, stronger effect = lower value 0.963 | locus YDL040C, strain nat1, stronger effect = lower value 0.982 | locus YDL074C, strain BRE1, stronger effect = lower value 0.994 | locus YDL101C, strain DUN1, stronger effect = lower value 1.02 | locus YDL185W, strain tfp1, stronger effect = lower value 1.02 | locus YDL192W, strain arf1, stronger effect = lower value 0.995 | locus YDR001C, strain nth1, stronger effect = lower value 0.997 | locus YDR069C, strain doa4, stronger effect = lower value 1.01 | locus YDR101C, strain arx1, stronger effect = lower value 1.02 | locus YDR159W, strain sac3, stronger effect = lower value 1.02 | locus YDR162C, strain NBP2, stronger effect = lower value 0.979 | locus YDR195W, strain ref2 0.969 | locus YDR297W, strain sur2, stronger effect = lower value 0.995 | locus YDR318W, strain mcm21, stronger effect = lower value 1.02 | locus YDR334W, strain swr1, stronger effect = lower value 0.983 | locus YDR335W, strain msn5, stronger effect = lower value 0.992 | locus YDR388W, stronger effect = lower value 1.02 | locus YDR392W, strain spt3, stronger effect = lower value 0.918 | locus YDR502C, strain sam2, stronger effect = lower value 1.03 | locus YEL003W, strain gim4, stronger effect = lower value 0.993 | locus YEL037C, strain rad23, stronger effect = lower value 0.995 | locus YEL061C, strain CIN8 (second series), stronger effect = lower value 0.988 | locus YEL061C, strain CIN8, stronger effect = lower value 1 | locus YER015W, strain faa2, stronger effect = lower value 1 | locus YER016W, strain bim1, stronger effect = lower value 0.995 | locus YER110C, stronger effect = lower value 1.02 | locus YER111C, strain swi4, stronger effect = lower value 0.976 | locus YER155C, strain BEM2 (second series), stronger effect = lower value 1 | locus YER155C, strain BEM2, stronger effect = lower value 1.01 | locus YER167W, strain BCK2, stronger effect = lower value 1 | locus YFR010W, strain ubp6, stronger effect = lower value 0.985 | locus YGL078C, strain dbp3, stronger effect = lower value 1.05 | locus YGL086W, strain mad1, stronger effect = lower value 1.01 | locus YGL167C, strain pmr1, stronger effect = lower value 0.995 | locus YGL173C, strain kem1, stronger effect = lower value 0.993 | locus YGL227W, strain vid30, stronger effect = lower value 0.994 | locus YGL240W, strain doc1, stronger effect = lower value 0.977 | locus YGL248W, strain PDE1, stronger effect = lower value 1.01 | locus YGL253W, strain hxk2, stronger effect = lower value 0.952 | locus YGR078C, strain PAC10, stronger effect = lower value 1.02 | locus YGR135W, strain pre9, stronger effect = lower value 1.04 | locus YGR229C, strain SMI1, stronger effect = lower value 1.03 | locus YGR252W, strain gcn5, stronger effect = lower value 1.04 | locus YHR013C, strain ard1, stronger effect = lower value 0.984 | locus YHR027C, strain rpn1, stronger effect = lower value 0.996 | locus YHR030C, strain SLT2, stronger effect = lower value 1.02 and 0.954 | locus YHR079C, strain IRE1 (second series), stronger effect = lower value 1.02 | locus YHR079C, strain IRE1, stronger effect = lower value 0.962 | locus YHR094C, strain hxt1, stronger effect = lower value 1.02 | locus YHR129C, strain ARP1, stronger effect = lower value 1 | locus YHR142W, strain chs7, stronger effect = lower value 0.984 | locus YHR200W, strain rpn10, stronger effect = lower value 1.02 | locus YIL066C, strain RNR3, stronger effect = lower value 0.999 | locus YIL073C, strain SPO22, stronger effect = lower value 1.04 | locus YIL125W, strain kgd1, stronger effect = lower value 1.02 | locus YIR030C, strain dcg1, stronger effect = lower value 1.02 | locus YJL092W, strain hpr5, stronger effect = lower value 0.986 | locus YJL095W, strain BCK1 (second series), stronger effect = lower value 1 | locus YJL095W, strain BCK1, stronger effect = lower value 1.01 and 0.948 | locus YJL115W, strain asf1, stronger effect = lower value 1 | locus YJL129C, strain trk1, stronger effect = lower value 0.983 | locus YJL134W, strain LCB3, stronger effect = lower value 1.01 | locus YJL154C, strain vps35, stronger effect = lower value 0.993 | locus YJL164C, strain tpk1, stronger effect = lower value 1.01 | locus YJL166W, strain qcr8, stronger effect = lower value 0.987 | locus YJL168C, strain set2, stronger effect = lower value 1.02 | locus YJL187C, strain SWE1 (second series), stronger effect = lower value 1.02 | locus YJL187C, strain SWE1, stronger effect = lower value 1 | locus YJR066W, strain TOR1, stronger effect = lower value 0.912 | locus YJR075W, strain HOC1, stronger effect = lower value 1.02 | locus YKL009W, strain mrt4, stronger effect = lower value 0.989 | locus YKL068W, stronger effect = lower value 1 | locus YKL085W, strain MDH1 (second series), stronger effect = lower value 1 | locus YKL085W, strain MDH1, stronger effect = lower value 1 | locus YKL160W, strain elf1, stronger effect = lower value 1.02 | locus YKR001C, strain vps1, stronger effect = lower value 1.01 | locus YKR026C, strain gcn3, stronger effect = lower value 1 | locus YKR091W, strain srl3, stronger effect = lower value 0.996 | locus YLL001W, strain dnm1, stronger effect = lower value 1.01 | locus YLL026W, stronger effect = lower value 1 | locus YLL041C, strain sdh2, stronger effect = lower value 0.987 | locus YLR027C, strain aat2, stronger effect = lower value 1.01 | locus YLR039C, strain RIC1, stronger effect = lower value 0.683 | locus YLR058C, strain SHM2, stronger effect = lower value 1 | locus YLR102C, strain apc9, stronger effect = lower value 1.03 | locus YLR113W, strain HOG1, stronger effect = lower value 1 | locus YLR221C, strain rsa3, stronger effect = lower value 0.978 | locus YLR258W, strain gsy2, stronger effect = lower value 0.988 | locus YLR268W, strain sec22, stronger effect = lower value 0.995 | locus YLR320W, strain mms22, stronger effect = lower value 0.979 | locus YLR330W, strain CHS5, stronger effect = lower value 1.02 | locus YLR342W, strain FKS1 (second series), stronger effect = lower value 0.981 | locus YLR342W, strain FKS1, stronger effect = lower value 0.977 | locus YLR357W, strain rsc2, stronger effect = lower value 1.01 | locus YLR370C, strain arc18, stronger effect = lower value 0.971 | locus YLR371W, strain rom2, stronger effect = lower value 1.01 | locus YLR384C, strain iki3, stronger effect = lower value 1.01 | locus YLR418C, strain cdc73, stronger effect = lower value 1.01 | locus YML016C, strain PPZ1, stronger effect = lower value 1 | locus YML032C, strain rad52, stronger effect = lower value 1.01 | locus YML120C, strain ndi1, stronger effect = lower value 0.992 | locus YML124C, strain tub3, stronger effect = lower value 1.01 | locus YMR058W, strain fet3, stronger effect = lower value 1.01 | locus YMR078C, strain ctf18, stronger effect = lower value 1.02 | locus YMR125W, strain sto1, stronger effect = lower value 0.991 | locus YMR129W, stronger effect = lower value 0.999 | locus YMR205C, strain PFK2, stronger effect = lower value 1.01 | locus YMR223W, strain ubp8, stronger effect = lower value 1.02 | locus YMR231W, strain pep5, stronger effect = lower value 0.945 | locus YMR307W, strain GAS1, stronger effect = lower value 0.925 | locus YNL067W, strain RPL9B, stronger effect = lower value 1.03 | locus YNL071W, strain lat1, stronger effect = lower value 0.994 | locus YNL183C, strain NPR1, stronger effect = lower value 0.928 | locus YNL209W, strain ssb2, stronger effect = lower value 0.995 | locus YNL233W, strain BNI4, stronger effect = lower value 1.03 | locus YNL248C, strain rpa49, stronger effect = lower value 0.975 | locus YNL250W, strain rad50, stronger effect = lower value 1.05 | locus YNL271C, strain bni1, stronger effect = lower value 1.02 | locus YNL298W, strain CLA4, stronger effect = lower value 1.02 | locus YNL307C, strain MCK1, stronger effect = lower value 1.03 | locus YNL322C, strain KRE1 (second series), stronger effect = lower value 0.984 | locus YNL322C, strain KRE1, stronger effect = lower value 1.02 | locus YNR049C, strain mso1, stronger effect = lower value 0.999 | locus YNR052C, strain pop2, stronger effect = lower value 1.03 | locus YOL012C, strain htz1 0.597 | locus YOL147C, strain pex11, stronger effect = lower value 1.02 | locus YOR001W, strain rrp6, stronger effect = lower value 0.941 | locus YOR061W, strain CKA2, stronger effect = lower value 1 | locus YOR069W, strain VPS5, stronger effect = lower value 1.01 | locus YOR070C, strain gyp1, stronger effect = lower value 0.994 | locus YOR080W, strain dia2, stronger effect = lower value 0.985 | locus YOR083W, strain WHI5, stronger effect = lower value 1.03 | locus YOR106W, strain vam3, stronger effect = lower value 1.02 | locus YOR136W, strain idh2, stronger effect = lower value 0.999 | locus YOR144C, strain elg1, stronger effect = lower value 1.02 | locus YOR184W, strain ser1, stronger effect = lower value 0.996 | locus YOR231W, strain MKK1, stronger effect = lower value 0.978 | locus YOR265W, strain rbl2, stronger effect = lower value 0.994 | locus YOR270C, strain vph1, stronger effect = lower value 0.779 | locus YOR290C, strain snf2, stronger effect = lower value 1 | locus YOR316C, strain cot1, stronger effect = lower value 1.02 | locus YPL051W, strain arl3, stronger effect = lower value 1.01 | locus YPL078C, strain atp4, stronger effect = lower value 1.01 | locus YPL106C, strain sse1, stronger effect = lower value 1.02 | locus YPL240C, strain hsp82, stronger effect = lower value 0.989 | locus YPL241C, strain CIN2, stronger effect = lower value 1.01 | locus YPL256C, strain CLN2, stronger effect = lower value 0.965 | locus YPR119W, strain clb2, stronger effect = lower value 1.01 | locus YPR141C, strain kar3, stronger effect = lower value 1.03 | locus YPR163C, strain tif3, stronger effect = lower value 1.02 | locus YPR167C, strain met16, stronger effect = lower value 1.02 | strain wtn01, stronger effect = lower value 1
active: locus YDR137W, strain rgp1, stronger effect = lower value 0.726 | locus YLR262C, strain YPT6 (second series), stronger effect = lower value 0.711 | locus YLR262C, strain YPT6, stronger effect = lower value 0.602
